Source: PubChem BioAssay AID926 (National Center for Advancing Translational Sciences (NCATS), 2007)
In all, about 73,000 compounds went through this assay and about 350 (0.48%) were called active. Roughly 17% stayed inconclusive and do not appear here. Calls follow the shape of the dose curve; as a rule, active = well fitted activation curve with a large enough effect in the main read-out, with a control signal flat (not every such curve was filed as active); inconclusive = small, poorly fitted or top-dose-only effect, or a change in a side signal; inactive = no such curve, though single readings can be large or run the other way; reference of the percent scale not stated here. The sample as a whole holds a higher share of actives than the screen did.

Columns and labels:
[1] = qHTS Assay for Agonists of the Thyroid Stimulating Hormone Receptor; settings: HEK293-CNG-TSHR cells, membrane potential dye, cAMP; measured here: parental cells max response
Description: (§1) NIH Chemical Genomics Center [NCGC]
(§2) NIH Molecular Libraries Screening Centers Network [MLSCN]
(§3) PI Name: Dr. Marvin Gershengorn, NIH
(§4) Thyroid Stimulating Hormone Receptor
(§5) TSH is an alpha/beta heterodimeric glycoprotein hormone secreted from the anterior pituitary gland which belongs to the glycoprotein hormone family. The actions of TSH are mediated by a seven-transmembrane receptor, which upon TSH binding couples preferentially to the G-alpha (s) protein (Gs), resulting in activation of adenylate cyclase and increase in cyclic adenosine 3', 5' monophosphate (cAMP). The TSH receptor (THSR) is mainly expressed in thyroid follicular cells and regulates their growth and function. Recombinant TSH is used to activate TSHR in patients with thyroid cancer receiving thyroid hormone suppression therapy and to screen for residual tumor after surgery, but it is expensive and must be administered intramuscularly. An orally active small molecule TSHR agonist would serve as an invaluable research tool for studying TSHR pharmacology and physiology, and would have multiple advantages in therapeutic settings. However, no selective small molecule agonist of the TSH receptor exists, and no small molecule screen for TSHR agonists has ever been reported.
(§6) This cell based assay utilized a cyclic nucleotide gated ion channel (CNG) as a biosensor for cAMP induction by potential TSHR agonists.
(§7) HEK 293 cells stably expressing the TSHR as well as a modified CNG were purchased from BD biosciences. Stimulation of cAMP production causes the CNG to open and subsequent membrane depolarization to occur. A fluorescent membrane potential dye (BD biosciences) was utilized to detect cAMP stimulation in TSHR cells.
(§8) The cells were maintained in DMEM medium (Invitrogen) containing 10 % FBS (Hyclone), 100 units/ml Penicillin, 100 ug/ml Streptomycin (Invitrogen), and 250 ug/ml Geneticin (Invitrogen) and 1 ug/ml Puromycin (Invitrogen) at 37C in 5% CO2. HEK 293 cells expressing CNG but without TSHR (parental cells) were used in concert to control for compounds signaling through endogenous receptors and targets of HEK 293 cells.
(§9) NCGC Assay Protocol Summary:
(§10) High Throughput Screening. Freshly passaged cells (TSHR or parental) were dispensed into 1536-well assay plates at 4 ul/well in DMEM containing phenol red (Invitrogen), 10% FCS (Hyclone), and 100 units/ml Penicillin, 100 ug/ml Streptomycin (Invitrogen) and incubated at 37 C with 5% CO2 for 20 to 36 hrs before the robotic screening. The screen was initiated by addition of 4 ul/well membrane potential dye containing 100 uM RO 20-1724 (Sigma Aldrich), followed by 60 min incubation at room temperature to allow for dye equilibration across the cell membrane. 23 nl/well compound or control was then added to the assay plates, which were incubated for additional 30 min before reading a Envision fluorescence plate reader (Perkin Elmer) in bottom-read mode for fluorescence intensity (emission at 590 nm).
(§11) Keywords: Thyroid-stimulating hormone TSH, TSHR, TSHR agonist, quantitative high throughput screening, qHTS, HTS, probe identification, CNG, cAMP, cyclic nucleotide gated ion channel PubChem

[2] = target: Thyrotropin receptor (Homo sapiens) (UniProt P16473); test: as above; settings: HEK293-CNG-TSHR cells (CNG channel as cAMP sensor), membrane potential dye, cAMP; series mostly up to 57.1 µM
Description: as §1, §2, §3, §4, §5, §6, §7, §8, §9, §10, §11
Potency is read from the fitted curve at half-maximal effect.

Thyrotropin receptor (Homo sapiens), sequence (P16473 whole entry, looked up): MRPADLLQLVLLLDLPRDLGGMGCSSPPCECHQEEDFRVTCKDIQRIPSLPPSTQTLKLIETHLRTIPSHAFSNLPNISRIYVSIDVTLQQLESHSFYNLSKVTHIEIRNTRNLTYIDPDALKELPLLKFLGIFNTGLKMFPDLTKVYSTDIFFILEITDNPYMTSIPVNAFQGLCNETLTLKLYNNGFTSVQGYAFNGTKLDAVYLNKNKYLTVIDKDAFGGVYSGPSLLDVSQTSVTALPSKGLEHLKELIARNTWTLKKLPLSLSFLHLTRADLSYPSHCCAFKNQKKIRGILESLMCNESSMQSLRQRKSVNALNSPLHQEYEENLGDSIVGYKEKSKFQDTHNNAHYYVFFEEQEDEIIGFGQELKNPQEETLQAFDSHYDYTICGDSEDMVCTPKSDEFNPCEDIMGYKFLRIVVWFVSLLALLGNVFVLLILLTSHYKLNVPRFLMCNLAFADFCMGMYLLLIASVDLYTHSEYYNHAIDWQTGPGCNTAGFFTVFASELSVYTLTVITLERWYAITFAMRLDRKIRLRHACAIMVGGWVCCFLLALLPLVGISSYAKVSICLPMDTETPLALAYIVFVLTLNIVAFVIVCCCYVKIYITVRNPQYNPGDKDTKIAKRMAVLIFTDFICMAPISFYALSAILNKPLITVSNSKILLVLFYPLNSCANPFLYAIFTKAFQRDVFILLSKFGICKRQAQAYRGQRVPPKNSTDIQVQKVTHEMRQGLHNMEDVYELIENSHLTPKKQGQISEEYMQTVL

| Structure (SMILES) | activation [1] | activation [2] | Potency [2] |
| --- | --- | --- | --- |
| Cc1c2c(nc3ccccc13)-c1cccc(=O)n1C2 | -3.79% | – | inactive |
| CCCC(Cl)CCCC(Cl)CCC(Cl)CCC(Cl)CCC(Cl)CCCC(Cl)CCC (stereo not drawn) | 3.46% | – | inactive |
| CCC(C)(C)N=C(NC#N)Nc1cccnc1 | 0.273% | – | inactive |
| COc1ccc(-c2nnn(Cc3nc(N)nc(N4CCCCC4)n3)n2)cc1 | 22% | – | 31.6 µM (active) |
| Cc1noc(C)c1-c1nc(Nc2ccccc2)c2ccccc2n1 | -3.31% | – | inactive |
| C1CCC2OC2C1 (stereo not drawn) | 21.9% | – | inactive |
| C[C@@H]1/C=C\CC(=O)OC[C@H]2O[C@@H](C=C[C@@H]2O)[C@H](C)/C=C\CC(=O)OC[C@H]2O[C@H]1C=C[C@@H]2O | -6.65% | -3.42% [at 11.4 µM] (inactive) | – |
| C[C@@H]1O[C@@H](O[C@@H]2[C@@H](O)[C@H](OCCc3ccc(O)c(O)c3)O[C@H](CO[C@@H]3O[C@H](CO)[C@@H](O)[C@H](O)[C@H]3O)[C@H]2OC(=O)/C=C/c2ccc(O)c(O)c2)[C@H](O)[C@H](O)[C@H]1O | 23.7% | – | inactive |
| COc1ccc(COC(=O)N/N=C2/C[C@@H](O)[C@@H](O)[C@@H]3[C@@H]4C(=O)N([C@@H](C)c5ccccc5)C(=O)[C@H]4CC[C@@H]23)cc1 | -0.62% | 0.427% [at 11.4 µM] (inactive) | – |
| O=C(CC1Nc2ccccc2NC1=O)Nc1ccccc1 (stereo not drawn) | -1.43% | – | inactive |
| CCOC(=O)N/N=C1/C[C@@H](O)[C@@H](O)[C@@H]2[C@@H]3C(=O)N(CC)C(=O)[C@H]3CC[C@H]12 | 2.56% | 5.56% [at 11.4 µM] (inactive) | – |
| COc1cccc(-c2nnc(N(C)C(=O)c3ccno3)s2)c1 | 11% | -1% [at 11.4 µM] (inactive) | – |
| O=C(c1ccccc1)c1ccc2nc(N3CCCCC3)c3nncn3c2c1 | 3.47% | – | inactive |
| COc1ncc2nc(-c3ccc(Cl)cc3)c(=O)n(C)c2n1 | 6.5% | – | inactive |
| c1ccc2nc(C3=NCCN3)cnc2c1 | -2.21% | – | inactive |
| O=C(Cc1nn[nH]n1)NCCC1=CCCCC1 | 15.8% | – | inactive |
| Cn1c(=O)n(C)c2cc(CNc3ccc(N4CCOCC4)c(C(=O)O)c3)ccc21 | 3.63% | – | inactive |
| COC(=O)CSC1=C(C#N)C(c2ccccc2OC)C(C(=O)OC)C(=O)N1 (stereo not drawn) | -3.31% | -3.47% [at 11.4 µM] (inactive) | – |
| Cc1ccc2nc(CC(=O)c3ccc4ccccc4c3)c(=O)[nH]c2c1 | 22.3% | 4.8% [at 11.4 µM] (inactive) | – |
| CCOC(=O)c1cnc2sccn2c1=O | 5.11% | – | inactive |

| Structure (SMILES) | activation [1] | activation [2] | Potency [2] |
| --- | --- | --- | --- |
| CC(=O)OCC1OC(C#Cc2ccccc2Cl)C=CC1OC(C)=O (stereo not drawn) | -0.512% | 0.546% [at 11.4 µM] (inactive) | – |
| O=C(O)CCC(=O)NCc1ccc2[nH]c3c(c2c1)CCCC3 | -0.484% | – | inactive |
| COC(=O)[C@@H]1CC[C@H](C)[C@@H](c2ccc(C)cc2)N1C(=O)c1ccc(/C=N\OC[C@@H](O)COCc2ccco2)cc1 | 44.4% | 16.9% [at 11.4 µM] (inactive) | – |
| O=C1C(c2[nH]c3ccccc3c2O)=Nc2ccccc21 | -17.9% | – | inactive |
| Cc1cccc(NC(=O)CSC(N)=O)c1C | -24.7% | – | inactive |
| COc1ccc(-c2nnc(SC(=O)N3c4ccccc4Sc4ccccc43)o2)cc1 | -13.7% | -19.2% [at 11.4 µM] (inactive) | – |
| COC(=O)C1(C)C=CC2(CCCCC2)N1C(C)=O (stereo not drawn) | 19.4% | – | inactive |
| COc1ccc2c(c1)C=CC1(O2)N(CCO)c2ccccc2C1(C)C (stereo not drawn) | 16.4% | – | 15.8 µM (active) |
| Cn1c(=O)n2n(c1=O)[C@H]1[C@H](O)[C@H]3O[C@H]3C(=O)[C@H]1CC2 | 0.42% | -7.07% [at 11.4 µM] (inactive) | – |
| CNC(=O)C1(C)C=CC2(CCCCC2)N1C(C)=O (stereo not drawn) | 9.38% | – | inactive |
| N[C@H](C(=O)O)c1ccc(C(=O)O)c(O)c1 | -2.63% | – | inactive |
| COCCCNC(=O)COc1cc(C)c(Cl)c(C)c1 | 3.68% | – | inactive |
| CCCCCCn1c(SCC(=O)c2ccccc2)nc2c1c(=O)[nH]c(=O)n2C | -2.08% | 3.88% [at 11.4 µM] (inactive) | – |
| CCOc1cc(/C=N/O)cc(Br)c1OC | 15% | 4.51% [at 11.4 µM] (inactive) | – |
| CCc1ccccc1NC(=O)c1cccs1 | -1.56% | – | inactive |
| O=C(Cl)c1ccc([N+](=O)[O-])cc1 | -6.7% | – | inactive |
| O=C(O)c1ccc(Cl)c(S(=O)(=O)Nc2ccccc2Cl)c1 | 5.29% | – | inactive |
| CC(C)N(CCNC(=O)c1ccc(-n2c(=O)c(=O)[nH]c3ccccc32)cc1)C(C)C | -3.64% | – | inactive |
| Cc1ccccc1NC(=O)NCc1ccco1 | 1.97% | – | inactive |
